Hits are enriched below; roughly 12% of the tested compounds scored in any of these assays.
HP1b chromo inh: HTS for Inhibitors of HP1-beta Chromodomain Interactions with Methylated Histone Tails. 0.56% of 390,000 active. AlphaScreen HP1-beta / biotin-H3K9me3 peptide binding. Potency, µM (series often up to 114 µM), inactives show top-dose activity change, negative = inhibition, usual class: inhibitors. Chromobox protein homolog 1 (Homo sapiens), P83916; note: nearly all actives have a fitted effect of over 70% in size
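Compound inhibition of the preformed complex between 50 nM HP1-beta and 50 nM biotinylated H3K9me3 peptide was read by AlphaScreen. Buffer was PBS pH 7.4 with 0.01% Tween-20. Incubations ran 30 min at room temperature, with 10 ug/mL donor/acceptor beads.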
JMJD2A Tudor inh: qHTS Assay for Inhibitors of JMJD2A-Tudor Domain. Potency, µM (top dose mostly 114 µM), for the others: at the top dose activity change, negative = inhibition, hits mostly inhibitors. Lysine-specific demethylase 4A (Homo sapiens), O75164. AlphaScreen JMJD2A-Tudor / H3K4me3 peptide binding. 4.4% of 390,000 active; note: % is set by controls: 0 for no effect and ±100 for the full control effect; nearly all actives have a fitted effect of over 50% in size
G9a block: qHTS Assay for Inhibitors of Histone Lysine Methyltransferase G9a | Histone-lysine N-methyltransferase EHMT2 (Homo sapiens), Q96KQ7 | G9a H3K9 monomethylation, AlphaScreen, 2 h | Potency, µM (highest dose often 102 µM), without a hit: at the top dose activity, negative = inhibition, usual class: inhibitors | 8.8% of 350,000 active | AID 504332, 2011; note: % is set by controls: 0 for no effect and ±100 for the full control effect; nearly all actives have a fitted effect of over 75% in size
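Signal arises when biotinylated H3K9 peptide, once monomethylated, bridges streptavidin donor and antibody-captured acceptor beads. Enzyme at 20 nM was preincubated 15 min with test compounds; peptide 500 nM and SAM 20 uM then reacted for 2 h.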
Sfp PPTase inh: qHTS Assay for Inhibitors of Bacillus subtilis Sfp phosphopantetheinyl transferase (PPTase); Potency, µM, inactives show largest response in the series, negative = inhibition, usual class: inhibitors; AID 1490, 2009; Biochemical Sfp PPTase activity, qHTS; 3.5% of 310,000 active;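 note: the enzyme is Sfp with the accession as filed and its product quenches rhodamine fluorescence; 0% = enzyme reaction without inhibitor and -100% = no enzyme wells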
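With Hepes-Na pH 7.6 buffer containing 10 mM MgCl2, Sfp (15 nM) modified BHQ-2-YbbR (12.5 uM) using rhodamine-CoA (5 uM). Two reads 30 minutes apart at 525/598 nm yielded each well's rate.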
L3MBTL1 inh: qHTS Assay for the Inhibitors of L3MBTL1 | AlphaScreen L3MBTL1–H3K9me1 peptide binding | AID 485360, 2010 | 0.66% of 230,000 active | Lethal(3)malignant brain tumor-like protein 1 (Homo sapiens), Q9Y468 | Potency, µM (titrated, usually from 57.1 µM), without a hit: top-dose activity, negative = inhibition, hits mostly inhibitors; note: % is set by controls: 0 for no effect and ±100 for the full control effect; nearly all actives have a fitted effect of over 60% in size
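First, the protein-peptide complex forms for 30 min at room temperature (L3MBTL1 50 nM, biotinylated H3K9me1 peptide 75 nM). Next, compounds are pin-transferred and incubated 30 min. Finally, AlphaScreen beads are added and read after 30 min.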
BAZ2B block: qHTS Assay for Inhibitors of BAZ2B; Bromodomain adjacent to zinc finger domain protein 2B (Homo sapiens), Q9UIF8; AlphaScreen BAZ2B-H3K14Ac peptide displacement; Potency, µM (top dose mostly 114 µM), for the others: at the top dose activity change, negative = inhibition, most hits filed as inhibitors; 4.4% of 360,000 active; AID 504333, 2011; note: % is set by controls: 0 for no effect and ±100 for the full control effect; nearly all actives have a fitted effect of over 60% in size
Target sequence (Q9UIF8 whole entry, looked up, the tested form may be a part): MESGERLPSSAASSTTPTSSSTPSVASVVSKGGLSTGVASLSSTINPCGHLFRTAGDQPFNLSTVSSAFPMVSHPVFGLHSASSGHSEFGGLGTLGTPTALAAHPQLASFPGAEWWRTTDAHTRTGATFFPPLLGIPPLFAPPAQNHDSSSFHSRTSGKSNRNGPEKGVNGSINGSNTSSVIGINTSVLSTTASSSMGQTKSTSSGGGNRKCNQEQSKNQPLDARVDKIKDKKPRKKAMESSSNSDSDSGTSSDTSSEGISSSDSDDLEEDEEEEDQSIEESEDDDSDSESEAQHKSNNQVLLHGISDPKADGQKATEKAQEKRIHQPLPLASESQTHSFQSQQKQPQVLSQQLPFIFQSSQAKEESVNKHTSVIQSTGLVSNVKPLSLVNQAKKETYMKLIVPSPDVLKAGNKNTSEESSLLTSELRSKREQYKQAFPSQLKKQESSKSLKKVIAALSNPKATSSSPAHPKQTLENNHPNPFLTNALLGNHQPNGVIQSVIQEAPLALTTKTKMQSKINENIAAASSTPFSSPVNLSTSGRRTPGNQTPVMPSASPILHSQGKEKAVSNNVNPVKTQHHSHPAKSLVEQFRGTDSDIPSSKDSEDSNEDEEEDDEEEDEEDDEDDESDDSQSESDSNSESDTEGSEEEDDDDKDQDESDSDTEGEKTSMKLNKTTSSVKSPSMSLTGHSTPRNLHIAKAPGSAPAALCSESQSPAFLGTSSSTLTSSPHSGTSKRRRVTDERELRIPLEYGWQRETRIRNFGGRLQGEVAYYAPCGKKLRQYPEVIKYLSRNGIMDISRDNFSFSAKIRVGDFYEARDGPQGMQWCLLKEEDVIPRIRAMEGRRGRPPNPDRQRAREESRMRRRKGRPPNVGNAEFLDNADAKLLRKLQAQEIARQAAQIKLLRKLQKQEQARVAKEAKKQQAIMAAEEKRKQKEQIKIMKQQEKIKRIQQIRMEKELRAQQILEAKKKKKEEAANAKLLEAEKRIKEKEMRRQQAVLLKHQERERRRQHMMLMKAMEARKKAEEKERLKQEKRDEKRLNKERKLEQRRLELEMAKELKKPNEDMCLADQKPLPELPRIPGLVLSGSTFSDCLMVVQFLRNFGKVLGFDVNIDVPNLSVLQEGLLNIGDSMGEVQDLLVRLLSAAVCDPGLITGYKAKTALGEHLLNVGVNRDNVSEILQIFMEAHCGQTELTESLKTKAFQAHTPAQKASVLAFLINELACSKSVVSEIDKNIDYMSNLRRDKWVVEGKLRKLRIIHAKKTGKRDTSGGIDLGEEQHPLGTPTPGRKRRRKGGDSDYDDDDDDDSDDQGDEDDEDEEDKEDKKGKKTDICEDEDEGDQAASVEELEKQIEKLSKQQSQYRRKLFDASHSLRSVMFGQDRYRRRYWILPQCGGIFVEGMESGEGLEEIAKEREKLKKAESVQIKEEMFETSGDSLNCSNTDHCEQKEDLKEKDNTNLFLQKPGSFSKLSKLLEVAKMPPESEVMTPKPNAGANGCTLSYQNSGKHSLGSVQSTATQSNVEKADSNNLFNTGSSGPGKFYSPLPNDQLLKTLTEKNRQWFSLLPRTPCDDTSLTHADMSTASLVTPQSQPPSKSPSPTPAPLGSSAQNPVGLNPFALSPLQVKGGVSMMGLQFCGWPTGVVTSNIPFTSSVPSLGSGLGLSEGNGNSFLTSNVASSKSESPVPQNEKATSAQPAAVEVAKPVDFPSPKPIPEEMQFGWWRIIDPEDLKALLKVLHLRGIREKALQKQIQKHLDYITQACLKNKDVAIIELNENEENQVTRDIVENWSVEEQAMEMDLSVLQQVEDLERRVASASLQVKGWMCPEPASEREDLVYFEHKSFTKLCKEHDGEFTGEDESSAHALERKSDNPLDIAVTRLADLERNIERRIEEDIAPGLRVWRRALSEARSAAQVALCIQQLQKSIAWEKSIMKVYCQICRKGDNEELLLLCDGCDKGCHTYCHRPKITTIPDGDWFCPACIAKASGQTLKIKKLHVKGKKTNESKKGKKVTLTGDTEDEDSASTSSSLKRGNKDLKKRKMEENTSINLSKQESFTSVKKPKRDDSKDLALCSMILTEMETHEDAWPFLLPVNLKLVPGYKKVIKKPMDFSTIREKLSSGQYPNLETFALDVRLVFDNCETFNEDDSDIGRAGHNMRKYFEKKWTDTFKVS
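In this displacement format the biotinylated H3(5-23) peptide acetylated at Lys14 serves as ligand at 50 nM, with BAZ2B at 50 nM in PBS pH 7.4 containing 0.01% Tween-20. Donor and acceptor beads are 10 ug/mL final.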
* = called active by the depositor; ? = inconclusive; nt = not tested or not shown; [ ] = remark or other dose. Calls come from the whole dose curve; as a rule, active = well fitted curve in the direction sought with a large enough effect; inconclusive = small, poorly fitted or top-dose-only effect, or another doubt; inactive = no such curve, though single readings can be large; an effect the other way counts as inactive or inconclusive. Potency is the fitted concentration of half-maximal effect.

SMILES	HP1b chromo inh	JMJD2A Tudor inh	G9a block	Sfp PPTase inh	L3MBTL1 inh	BAZ2B block
CCN(CC)C(=O)C1CCCN(c2ncnc3c2nc2n3CCCCC2)C1 (stereo not drawn)	44%	-4%	4%[59 µM]	nt	nt	3%
O=C(CN1CCCN(Cc2ccccc2Cl)S1(=O)=O)Nc1ccc2c(c1)OCCO2	-1%	-19%	-1%[59 µM]	nt	nt	-20%
O=C(OCc1ccco1)c1ccc(S(=O)(=O)N2CCCCC2)cc1	-3%	79µM*	?	22µM*	?	50µM*
CCOCCCNC(=O)CCC(=O)NNc1nc2ccccc2c2nc(C)nn12	32%	-3%	-29%	8%	nt	?
CCCCCCCn1ccc(=N)cc1	11%	13%	6.3µM*	10%	nt	-4%
CCS(=O)(=O)n1nc(-c2ccc(C)cc2)nc1N	42%	5%	-11%[12.7 µM]	9%	3%	6%
N#Cc1cccc(NC(=O)Cn2cnc(S(=O)(=O)N3CCCCC3)c2)c1	29%	-1%	5%[59 µM]	29%	nt	-12%
COc1ccc2c3c(cccc13)C(=O)N(O)C2=O	20%	-13%	-49%[59 µM]	-6%	-3%	-30%
CCOc1ccc(C(=O)Nc2cc(-c3nc4ccccc4[nH]3)ccc2C)cc1[N+](=O)[O-]	13%	-25%	17%[59 µM]	13%	-6%	-1%
CCCCN=C1NN=C(c2ccc(C)c(C)c2)CS1	?	-21%[11.4 µM]	32µM*	-25%	nt	-36%
Cc1ccc(CC(=O)Nc2ccncc2)cc1	46%	-23%	50µM*	5%	-21%	15%
Cc1ccc(C(OCC(C)(C)C[N+](C)(C)C)c2ccccc2)cc1 (stereo not drawn)	17%	22µM*	35%[59 µM]	45µM*	nt	-10%
Cc1[nH]c(C(=O)O)c(C)c1C(=O)OC(C)C	5%	-6%	-22%	3%	-6%	3%
CC1CCCCN1S(=O)(=O)c1ccc(C(=O)Nc2nnc(-c3ccco3)o2)cc1 (stereo not drawn)	27%	-10%	nt	12%	nt	89µM*
Cc1ccc(NS(=O)(=O)c2cccc(C(=O)NCC(c3ccco3)N3CCCC3)c2)cc1 (stereo not drawn)	16%	-19%	-3%[59 µM]	nt	-7%	-3%
COc1ccc(N2CCN(C(CNC(=O)c3c(F)cccc3F)c3ccc4c(c3)OCO4)CC2)cc1 (stereo not drawn)	-11%[57 µM]	50µM*	10µM*	nt	nt	?
CCOc1cc(C(=S)N2CCOCC2)ccc1OS(=O)(=O)c1ccccc1[N+](=O)[O-]	8%	-32%	10µM*	3%	-3%	?
COC(=O)Cn1c(=O)c2c(nc3n2CCCN3CCc2ccc(OC)c(OC)c2)n(C)c1=O	13%	-13%	2%	8%	nt	-10%
CCOc1ccc(N2CC(C(=O)OCC(=O)c3ccc(OC)cc3)CC2=O)cc1 (stereo not drawn)	7%	56µM*	-10%	-4%	nt	-12%
CC(C)C[C@H](NC(=O)[C@H](Cc1ccccc1)C[C@@H](O)[C@H](Cc1ccccc1)NC(=O)OC(C)(C)C)C(=O)N[C@@H](Cc1ccccc1)C(N)=O	nt	nt	nt	-12%	nt	nt
CC(=O)n1nc(-c2ccccc2)nc1NCc1ccc(F)cc1	118%	29%	-12%[2.33 µM]	-15%	nt	32%
CCCN(CC(=O)Nc1ccccc1OC)C(=O)c1nc2nc(C)ccn2n1	30%	-16%	nt	nt	7%	nt
Cc1nn(-c2nccs2)c2c1C(=O)CC(C)(C)C2Br (stereo not drawn)	14%	-32%	nt	nt	nt	nt
CC1CN(C(=S)Nc2ccccc2C(F)(F)F)CC(C)O1 (stereo not drawn)	17%	-10%	85%	15%	nt	-1%
CCCC(=O)N1c2ccccc2C(=C2SC(C(=O)OC)=C(C(=O)OC)S2)C(=S)C1(C)C	14µM*	-30%[11.4 µM]	1.8µM*	-4%	-1%	5.6µM*
SMILES	HP1b chromo inh	JMJD2A Tudor inh	G9a block	Sfp PPTase inh	L3MBTL1 inh	BAZ2B block
S=C(c1c[nH]c2ccccc12)N1CCOCC1	?	-26%	11µM*	22µM*	-10%	-20%
COc1cc(SC)ccc1C(=O)NC1CCCCC1	36%	8%	1.1µM*	-1%	-7%	3%
O=S(=O)(CCc1ccccc1)CS(=O)(=O)CCc1ccccc1	37%[57 µM]	-3%	nt	nt	nt	nt
Cc1ccc(NC(=O)CNCc2cccs2)cc1Br	50µM*	1.3µM*	18µM*	-18%	nt	40µM*
[O-]/C(=C(\C(=S)NCCN1CCOCC1)[n+]1ccccc1)c1ccc(Cl)s1	-4%	-31%	25µM*	3%	-23%	?
Cc1ccc(/C([O-])=C(/C(=S)NCCN2CCOCC2)[n+]2ccccc2)cc1[N+](=O)[O-]	51%	-10%[11.4 µM]	-33%[12.7 µM]	20µM*	-3%	-36%
O=C(CN1CCN(C(=O)c2ccco2)CC1)Nc1ccc(Cl)c(S(=O)(=O)N2CCOCC2)c1	24%	-5%	56µM*	-1%	nt	nt
C[n+]1c(-c2ccccc2)cc2c(=Cc3ccccc3)c3ccccc3n21	?	40µM*	nt	nt	nt	nt
Cc1cc2ccccc2n2c(SCC(=O)Nc3cccc(C(F)(F)F)c3)nnc12	29%	-3%	-44%[59 µM]	nt	nt	0%
Cc1ccc(S(=O)(=O)N2CCN(C(=O)C3CCN(C(=O)c4ccc(F)cc4)CC3)CC2)c(C)c1	10%	18µM*	?	nt	-3%	11%
COc1ccc(N2CCN(C(=O)COC(=O)CNC(=O)c3ccccc3)CC2)cc1	6%	-8%	20%	14%	nt	-14%
CC(=O)Nc1cccc(C(=O)OC(C)C(=O)Nc2ccc(S(=O)(=O)N3CCCC3)cc2)c1 (stereo not drawn)	22%	-3%	50µM*	nt	2%	11%
COC(=O)c1ccc(-n2nnc(-c3nc(-c4ccc5c(c4)OCO5)no3)c2C)cc1	13%	?	-1%[59 µM]	nt	nt	-2%
NS(=O)(=O)c1ccc(CCNCc2cc(Cl)ccc2OCc2ccccc2)cc1	22%	-28%	2%[59 µM]	-27%	-3%	-37%
O=[N+]([O-])c1cccc(S(=O)(=O)NC2CC3CCC2C3)c1 (stereo not drawn)	22%	-12%	3%[0.501 µM]	4%	-1%[2.29 µM]	2%
Oc1cc2ccccc2cc1-c1n[nH]c(=S)o1	6%	-23%	4µM*	-13%	-7%	?

Source: PubChem BioAssay
